This is an account of results in PubChem BioAssay (NCI).

Molecules are shown by their SMILES. This is part of a sample that, as a whole, favours compounds with a hit. Of some 79,000 tested, about 15% had one in any assay. A number with no mark means an inactive call. Calls of active or inactive are those of the source. Rule as the data show it: active = growth inhibition above about 70%; inactive = the rest. Where a SMILES comes first, the peptide text is derived from it. Bridges are numbered along the chain shown (N, C = ends). Roman numbers before positions name the chains, in order. [ ]: non-standard residue; d: D form. The star is where a group is joined. Quinoxaline2carbonyl = O=C(c1cnc2ccccc2n1)*; NMeV = CN[CH](C(=O)O)C(C)C; NMeC = CN[CH](CS)C(=O)O

The assay can be described thus: NCI Yeast Anticancer Drug Screen. Data for the cln2 rad14 strain (AID 165).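 Also: 0% = growth equal to vehicle treated cultures.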 The note with it: S. cerevisiae cln2 rad14 strain, at 50.0 µM, hits give high values. As for the experimental part:
Growth inhibition of yeast strains with defined genetic alterations is measured as a screen for potential anti-cancer activity. Selected strains with alterations in DNA damage repair or cell cycle control were exposed to compounds and growth inhibition was measured relative to vehicle treated controls. The strain used in this assay is cln2 rad14
For the compound `[Pd].c1ccc([PH+](CC[PH+](c2ccccc2)c2ccccc2)c2ccccc2)cc1.c1ccc([PH+](CC[PH+](c2ccccc2)c2ccccc2)c2ccccc2)cc1`, the growth inhibition was 15.1%.

Regarding `CC(=O)CC(C)=O`, the growth inhibition was -11.3%.

For the compound `O=C(COc1cccc(Cl)c1)NCc1ccccc1NC(=O)c1ccc(S(=O)(=O)F)cc1`, the growth inhibition is 89.9% (active). The same measure for `O=[As]c1ccc2c(c1)NC(O)=CO2` (stereo not given): 27.9%; for `CC1(C)CN=C(Nc2ccc(F)c(Cl)c2)S1`: 9.8%; for `CCCCCCCC(=O)O.[Ni]`: 8.45%.

`CCOP(=O)(OCC)O/N=C(/c1ccccc1)C(C)C`: the growth inhibition was 10.3%.

Take `O=[N+]([O-])c1cc(S(=O)(=O)F)cc(Cl)c1O`: the growth inhibition is -3.7%.

For `C[N+]1(CCCl)CCc2ccc([N+](=O)[O-])cc2C1` (stereo not given), the growth inhibition is 0.8%. Consider `Cc1nnn[n-]1.N.N.N.N.N.[Cl-].[Co+3]`, for which the growth inhibition was 2.4%. For `C=CCC1(O)CCC2C3CCC4=CC(=O)CCC4=C3C=CC21CC` (stereo not given), the growth inhibition is 19.9%. The same measure for `CCN1CC2CCC1C2` (stereo not given): 5.5%; for `Nc1cc([N+](=O)[O-])cc([N+](=O)[O-])c1`: 4.9%. With `Oc1ccc(O)c(Br)c1`, the growth inhibition is -21.3%. The same measure for `CCCCCCCCCCCCCCCC(=O)OCC(C[As](=O)(O)O)OC(=O)CCCCCCCCCCCCCCC` (stereo not given): 9.5%; for `C=CCN1CC2CN=NC2(C#N)C1` (stereo not given): -22.3%.

As to `COC(=O)c1c(C(=O)OC)c1=[N+]=[N-]`, the growth inhibition is -10.8%. As to `CC1=CC23C(COC(=O)C24CO4)C(C(=O)O)=CC3C1C` (stereo not given), the growth inhibition is 27%. As to `O=c1ccc(=O)[nH][nH]1.[Mn]`, the growth inhibition is 17.1%.

For the compound `BrCC[N+]12CCCN1CCC2`, the growth inhibition was 0.2%.

For `CN(C)P1(N(C)C)=NP(c2ccccc2)(c2ccccc2)=NP(N(C)C)(N(C)C)=N1`, the growth inhibition is 24.2%. Consider `Cc1cccc(CCF)c1`, for which the growth inhibition was -3.8%. For `CC1NC(=O)C(NC(=O)c2cnc3ccccc3n2)COC(=O)C(C(C)C)N(C)C(=O)C2CSSCC(C(=O)N(C)C(C(C)C)C(=O)OCC(NC(=O)c3cnc4ccccc4n3)C(=O)NC(C)C(=O)N2C)N(C)C1=O` (stereo not given) (I: Quinoxaline2carbonyl-SA[NMeC][NMeV] / II: Quinoxaline2carbonyl-SA[NMeC][NMeV]; ester I:1-II:C, I:C-II:1; disulfide I:3-II:3; configuration not given here) the value was 86.7% (active); for `O=C(O)C(Cl)Cl`, -10.1%; for `C=C(C(=C)P(=S)(C(C)C)C(C)C)P(=S)(C(C)C)C(C)C`, 24.1%. Regarding `CCCCN(CCCC)C(=O)C1C=C2c3cccc4[nH]cc(c34)CC2N(C)C1` (stereo not given), the growth inhibition was -13.2%. For `O=C(O)C(=O)O.[NH2-].[NH2-].[Pt+2]` the value was -5.05%; for `CCN(CC)c1ccc([P+](=O)O)cc1`, -27.6%. Regarding `C=C1OC(OC)CC(N=[N+]=[N-])C1O` (stereo not given), the growth inhibition is -5.3%. The same measure for `C/C=C/C(=O)[O-].C/C=C/C(=O)[O-].N.N.N.N.[Co+3].[O-][Cl+3]([O-])([O-])[O-]`: 25.1%; for `C1C[N-]CC[N-]1.C1C[N-]CC[N-]1.[Zn]`: 98.8% (active). The same measure for `O=[As](O)(O)Cc1ccccc1`: -16.6%. For `O=[N+]([O-])c1cc(Br)c(O)c(Br)c1` the value was -37.4%; for `COc1ccc2c(c1)C1(C)CCN(C)CC(C1)C2O` (stereo not given), 22.9%. On to `O=C/C=C/c1ccccc1.[Fe+2].[c-]1[c-][c-][cH-][c-]1.[c-]1[c-][c-][cH-][c-]1`, for which the growth inhibition was 7.85%. For `O=[N+]([O-])/C=C\c1c[nH]c2ccc(OCc3ccccc3)cc12` the value was 45.4%.

With `Nc1ccc(S(=O)(=O)F)cc1`, the growth inhibition is 16.8%. The same measure for `O=c1oc2ccccc2c(O)c1C(c1ccc2c(c1)OCO2)c1c(O)c2ccccc2oc1=O`: 7%; for `CCN1CCOC(O)(c2cc(Cl)cc(Cl)c2Cl)C1` (stereo not given): -24.7%. For `CCOP(=O)(OCC)/C(C#N)=C/c1nccn1C`, the growth inhibition is 34.3%.
